Assay outcomes from PubChem BioAssay.
HP1b chromo inh: HTS for Inhibitors of HP1-beta Chromodomain Interactions with Methylated Histone Tails; Potency, µM (highest dose often 114 µM), for the others: at the top dose activity change, negative = inhibition, actives largely listed as inhibitors; AlphaScreen HP1-beta / biotin-H3K9me3 peptide binding; 0.56% of 390,000 active; AID 540317, 2011; Chromobox protein homolog 1 (Homo sapiens), P83916; also: nearly all actives have a fitted effect of over 70% in size
Target sequence (P83916 whole entry, looked up): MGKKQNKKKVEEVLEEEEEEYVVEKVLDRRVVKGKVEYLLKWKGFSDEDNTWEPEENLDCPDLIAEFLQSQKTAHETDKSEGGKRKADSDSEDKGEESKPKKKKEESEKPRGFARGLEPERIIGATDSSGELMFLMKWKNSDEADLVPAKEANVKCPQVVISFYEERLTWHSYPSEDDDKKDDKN
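HP1-beta protein (50 nM final) preincubated 30 min at room temperature with biotinylated H3(1-18)K9me3 peptide (50 nM) in PBS pH 7.4, 0.01% Tween-20, then compound added for 30 min. AlphaScreen streptavidin donor/nickel chelate acceptor beads (10 ug/mL final), 30 min dark, luminescence read.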
JMJD2A Tudor: qHTS Assay for Inhibitors of JMJD2A-Tudor Domain; Lysine-specific demethylase 4A (Homo sapiens), O75164; AlphaScreen JMJD2A-Tudor / H3K4me3 peptide binding; Potency, µM (series often up to 114 µM), for the others: top-dose activity change, negative = inhibition, hits mostly inhibitors; 4.4% of 390,000 active; AID 504339, 2011; also: % is scaled to controls: 0 for no effect and ±100 for the full control effect; nearly all actives have a fitted effect of over 50% in size
G9a block: qHTS Assay for Inhibitors of Histone Lysine Methyltransferase G9a; G9a H3K9 monomethylation, AlphaScreen, 2 h; Histone-lysine N-methyltransferase EHMT2 (Homo sapiens), Q96KQ7; Potency, µM (titrated, usually from 102 µM), for the others: at the top dose activity, negative = inhibition, actives largely listed as inhibitors; 8.8% of 350,000 active; also: % is scaled to controls: 0 for no effect and ±100 for the full control effect; nearly all actives have a fitted effect of over 75% in size
Target sequence (Q96KQ7 913-1193 limits assumed): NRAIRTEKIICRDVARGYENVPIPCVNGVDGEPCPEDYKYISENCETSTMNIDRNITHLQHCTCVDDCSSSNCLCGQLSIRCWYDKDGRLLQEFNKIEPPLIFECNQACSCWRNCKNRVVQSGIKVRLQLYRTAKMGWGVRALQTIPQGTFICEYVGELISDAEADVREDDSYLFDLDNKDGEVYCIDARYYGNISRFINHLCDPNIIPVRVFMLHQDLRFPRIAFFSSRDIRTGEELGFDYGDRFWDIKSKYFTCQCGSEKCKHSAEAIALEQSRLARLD
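Quantitative HTS format: methyltransferase activity on a biotin-tagged H3K9 peptide is measured by AlphaScreen, using a rabbit anti-monomethyl-H3K9 antibody with streptavidin donor and anti-IgG acceptor beads. Final levels are 20 nM enzyme, 500 nM peptide, 20 uM SAM; 2 h RT.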
L3MBTL1 block: qHTS Assay for the Inhibitors of L3MBTL1 | Lethal(3)malignant brain tumor-like protein 1 (Homo sapiens), Q9Y468 | AlphaScreen L3MBTL1–H3K9me1 peptide binding | Potency, µM (top dose mostly 57.1 µM), for inactives: top-dose activity, negative = inhibition, hits mostly inhibitors | 0.66% of 230,000 active; also: % is scaled to controls: 0 for no effect and ±100 for the full control effect; nearly all actives have a fitted effect of over 60% in size
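Displacement of a biotinylated histone H3(1-15) peptide monomethylated at Lys9 (75 nM) from L3MBTL1 (50 nM) was measured by AlphaScreen after a 30 min room-temperature compound incubation; cefsulodin titration served as intraplate control.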
BAZ2B inh: qHTS Assay for Inhibitors of BAZ2B; 4.4% of 360,000 active; AID 504333, 2011; AlphaScreen BAZ2B-H3K14Ac peptide displacement; Potency, µM (titrated, usually from 114 µM), without a hit: top-dose activity change, negative = inhibition, most hits filed as inhibitors; Bromodomain adjacent to zinc finger domain protein 2B (Homo sapiens), Q9UIF8; also: % is scaled to controls: 0 for no effect and ±100 for the full control effect; nearly all actives have a fitted effect of over 60% in size
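Protein-peptide AlphaScreen: BAZ2B 50 nM, b-H3K14Ac 50 nM, 1x PBS pH 7.4 + 0.01% Tween-20. Preincubation 30 min RT; cpd 30 min RT (top 110 uM); beads 20 min RT, light-protected.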
* = called active by the depositor; u = inconclusive; x = no result shown; ! = repeats disagree; [ ] = another dose, or the depositor's remark. In the library only some 11% were active in any assay of this set; here they are far more common. Calls follow the shape of the dose curve; as a rule, active = well fitted inhibition curve with a large enough effect; inconclusive = small, poorly fitted or top-dose-only effect; inactive = no such curve, though single readings can be large or run the other way. Potency is read from the fitted curve at half-maximal effect.

SMILES | HP1b chromo inh | JMJD2A Tudor | G9a block | L3MBTL1 block | BAZ2B inh
CCOc1ccc(NS(=O)(=O)c2ccc3c(c2)NC(=O)CCS3)cc1 | 12% | -8% | 3%[59 µM] | x | -1%
Cc1cc(C)n2nc(C(=O)OCC(=O)c3ccccc3Cl)nc2n1 | 32% | -9% | u | 2% | -1%
Cc1ccccc1NC(=O)CSc1nc2nccnc2c(=O)n1CCc1c[nH]c2ccccc12 | 58% | -10% | -1%[59 µM] | x | -5%
COC(=O)c1cc(NC(=O)c2ccccc2)c(=O)oc1C | -14% | -2% | 45µM* | x | -1%
Cn1cnc2c(=O)oc3ccc(S(=O)(=O)N4CCN(c5cccc(C(F)(F)F)c5)CC4)cc3c21 | 3% | -15% | -34%[59 µM] | x | -9%
O=C(OCC(=O)N1CCc2ccccc2C1)c1ccc(N2CCOCC2)c([N+](=O)[O-])c1 | -1% | -28% | 40µM* | -5% | -35%
O=C(CNC(=O)c1ccccc1F)NCCN1C(=O)S/C(=C\c2ccc3c(c2)OCO3)C1=O | 46% | 11% | 1%[2.33 µM] | -2% | 7%
N/C(=N\N=C\c1ccc(Cl)cc1)N/N=C/c1ccc(Cl)cc1 | x | x | -40%[12.7 µM] | x | x
Cn1c(=O)c2[nH]c(-c3ccccc3Cl)c(O)c2n(C)c1=O | 49% | 7% | 45µM* | -6% | -26%
Cc1ccc(C(=O)NC(=S)NNC(=O)COc2ccc([N+](=O)[O-])cc2)cc1 | -19% | 25µM* | 3.5µM* | x | 3%
CCOc1ccc(NC(=O)C2CCCN(c3nnc(-n4c(C)ccc4C)s3)C2)cc1 (stereo not given) | 14% | -28% | -11%[59 µM] | x | -20%
O=C(O)CC1S/C(=N/N=C/c2ccc(-c3ccc(Cl)cc3[N+](=O)[O-])o2)NC1=O (stereo not given) | -9% | u | 14µM* | x | u
CC(NC(=O)Nc1ccc([N+](=O)[O-])cc1)C(c1ccccc1)N1CCOCC1 (stereo not given) | 11% | -28% | 40µM* | -10% | 16%
N#C/C(=C\c1cn(CC(=O)O)c2ccccc12)C(=O)NCc1ccccc1 | 32% | u | 45µM* | -4% | -19%
CC1=Nc2ccccc2/C1=C/c1c(C)[nH]c2ccccc12 | u | 56µM* | x | x | x
Cc1ccccc1NC(=O)c1nc(S(C)(=O)=O)ncc1N(Cc1ccco1)Cc1sccc1C | 15% | -25% | u | x | -25%
O=C(NCCN1CCN(c2ccccc2)CC1)Nc1ccc(Cl)cc1 | 10% | -14% | -1% | x | -3%
CCOc1ccccc1NC(=O)CCS(=O)(=O)c1ccc2c(c1)CC(C)N2C(C)=O (stereo not given) | 21%[57 µM] | -9% | 25µM* | x | 2%
Cc1ccc(CNC(=O)CN2C(=O)C3(SCC(=O)N3c3cc(C)cc(C)c3)c3ccccc32)cc1 (stereo not given) | -7% | -27% | -37%[59 µM] | x | 0%[57.1 µM]
COc1ccc(C(=O)NCC(c2ccco2)S(=O)(=O)c2cccs2)cc1 (stereo not given) | 22% | -8% | 6%[59 µM] | x | u
Cc1nn(Cc2ccccc2)c2c1C(c1cccnc1)C(C#N)=C(N)O2 (stereo not given) | 26% | -7% | 50µM* | x | 0%
O=C(c1cccs1)N1CCc2c([nH]c3ccccc23)C1c1ccccn1 (stereo not given) | -1% | u | 45µM* | -8% | u
COc1ccc(C2C=C(c3ccc(F)cc3)Nc3nc(-c4ccc(Cl)cc4)nn32)cc1 (stereo not given) | 68% | -34% | -13%[59 µM] | x | -1%
O=C(CSc1ccc2nnc(-c3ccc(Cl)cc3)n2n1)N1CCCC1 | 37% | -23% | 35µM* | 3% | 10%
CCOc1ccc(N/C(C)=C/C(=O)c2ccc3c(c2)OCCO3)cc1 | -30% | u | x | -7% | u
CCS(=O)(=O)c1ncc(Cl)c(C(=O)N(Cc2ccccc2)Cc2ccco2)n1 | 23% | -15% | u | x | -19%
Cc1c(Br)c([N+](=O)[O-])nn1CC(=O)Nc1ccc(Cc2ccncc2)cc1 | 2% | -31% | 45µM* | -6% | u
CCOc1ccccc1NC(=O)c1cc2c(=O)[nH]c3ccccc3c2s1 | 29% | -7% | -6%[59 µM] | x | x
O=S(=O)(Nc1ccc(O)c(Sc2nc3ccccc3s2)c1)c1cccc2ccccc12 | -11% | -35% | 45µM* | -24% | -27%
